WT yeast gro inh: growth inhibition of WT yeast, mitochondrial fusion screen | mitochondrial fusion phenotypic screen, WT strain | inhibition, % at 10 µM | 2.1% of 190,000 active; in the data active = inhibition above about 58%; tested in S. cerevisiae
RAM network inh: inhibitors of the yeast RAM network | S. cerevisiae dse1pr::URA3 reporter, 5-FOA growth OD615, 2 d; analog-sensitive cbk1-as2 kinase mutant strain | inhibition, % at 50 µM | 1.8% of 190,000 active;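 active = inhibition above a set limit, 3 SD over mean compound inhibition, cut at about 8.4% in these data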;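 note: inhibition rescues growth on 5-FOA so higher OD means more RAM inhibition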
L major viab: reduces viability of Leishmania major promastigotes; resazurin fluorescence viability; inhibition, % at 10 µM; 9% of 200,000 active; in the data active = inhibition above about 50%;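 note: promastigotes grown with compound for 44 hours at 28 °C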
CHOP inhibitor: CHOP inhibition in unfolded protein response | CHO-K1 CHOP-promoter luciferase, tunicamycin-induced, 15-18 h | inhibition, % at 10 µM | 3.8% of 220,000 active | AID 2732;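 active = compounds that reduced the stress-induced luciferase reporter signal by more than about 70% of percent inhibition, limit read from the data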
CHOP confirm: confirmation of CHOP induction inhibitors; shares compounds with CHOP inhibitor; CHO-CHOP promoter luciferase reporter, tunicamycin-induced, luminescence; inhibition, % at 10 µM; 45% of 2,100 active; AID 504437;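 active = mean of three repeat readings of reporter signal inhibition above a set limit, cut at about 70% in these data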
Of the large screens only hits and unclear results are named; the others gave an inactive call (follow-up assays come after a bar, where shown). The list is not random: actives were taken first. Their share in the collection is about 13%.

Cn1cc(C(=O)c2ccc(Cl)cc2Cl)cc1C(=O)N/N=C(\N)COc1ccc(Cl)cc1	none (no result: WT yeast gro inh, RAM network inh, L major viab)
Nn1c(SCC(=O)NC(=O)Nc2ccc3c(c2)OCCO3)nnc1C1CC1	none
Clc1ccc2c(N/N=C/c3ccc(Br)cc3)ccnc2c1	WT yeast gro inh 99, L major viab 100, CHOP inhibitor 103 | CHOP confirm 96
Cc1ccc(C)c(NC(=S)NC(NC(=O)/C=C/c2ccccc2)C(Cl)(Cl)Cl)c1 (stereo unspecified)	CHOP inhibitor 107 | CHOP confirm 92
O=C1/C(=C/c2ccncc2)CCC/C1=C\c1ccncc1	WT yeast gro inh 64, L major viab 101, CHOP inhibitor 98 | CHOP confirm 78
CC(C)(C)c1ccc(C2CC2C(=O)N/N=C\c2ccc[nH]2)cc1 (stereo unspecified)	CHOP inhibitor 105 | CHOP confirm 95
O=C1C2=C(NC(=S)NC2c2ccc(Cl)cc2)NC(c2ccc(Cl)cc2)N1c1ccc(Cl)cc1 (stereo unspecified)	L major viab 100, CHOP inhibitor 98 | CHOP confirm inactive
O=C(O)c1cc2ccccc2cc1Nc1ccccc1	none (no result: WT yeast gro inh, RAM network inh, L major viab)
O=C1c2cccc3c([N+](=O)[O-])ccc(c23)C(=O)N1Cc1cccnc1	WT yeast gro inh 64, L major viab 100, CHOP inhibitor 110 | CHOP confirm inactive
CC1=C(C)/C(=N\OS(=O)(=O)c2ccccc2)C=CC1=O	WT yeast gro inh 80, L major viab 101 (no result: CHOP inhibitor) | CHOP confirm 124
O=C(Nc1ccc(C(O)(C(F)(F)F)C(F)(F)F)cc1)c1ccc(Cl)c([N+](=O)[O-])c1	WT yeast gro inh 74, L major viab 53, CHOP inhibitor 107 | CHOP confirm 117
O=C(NCc1csc(-c2cccs2)n1)C1CCC1	none (no result: WT yeast gro inh, RAM network inh, L major viab)
CCCCCc1c(C)nc(Nc2ccccc2)[nH]c1=O	CHOP inhibitor 104.3 | CHOP confirm 85.8
Nc1nnnn1/N=C/C(Br)=C/c1ccccc1	none (no result: CHOP inhibitor) | CHOP confirm 90
CC1CN(S(=O)(=O)c2cccc(C(F)(F)F)c2)CC(C)O1 (stereo unspecified)	none (no result: WT yeast gro inh, RAM network inh, L major viab)
Cc1ccc(NC(=S)NC2CCCCC2)cc1S(=O)(=O)N(C)C	none
O=C(O)CC1(CC(=O)NCc2csc(-c3cccs3)n2)CCCCC1	none (no result: WT yeast gro inh, RAM network inh, L major viab)
O=C(Nc1ccc2oc(-c3ccccc3)nc2c1)c1ccccc1F	none
O=C(Nc1ccc(-c2nc3ccccc3[nH]2)cc1)c1ccc2c(c1)OCO2	CHOP inhibitor 105 | CHOP confirm inactive
CCOC(=O)C1(CCOC)CCN(Cc2ccc(C3CCCCO3)s2)CC1 (stereo unspecified)	none
O=c1c2ccccc2nc(SCc2nc3ccccc3s2)n1CCCO	none
CN1C(=O)CSC1=NCC12CC3CC(CC(C3)C1)C2	CHOP inhibitor 105 | CHOP confirm inactive
Cc1ccc(S(=O)(=O)N(C)CC(O)Cn2c3ccccc3c3ccccc32)cc1 (stereo unspecified)	RAM network inh 8.6, CHOP inhibitor 100.9 | CHOP confirm inactive
O=C(OCC(=O)N1CCc2ccccc2C1)c1cccs1	none
c1ccc(-c2noc(-c3ccncc3)n2)nc1	none
CC(=O)Nc1sc(N/N=C\c2ccccc2)nc1-c1cccs1	none
Cn1c(=O)n(Cc2ccc(F)cc2)c(=O)c2c1nc1n2CCN1Cc1ccco1	none
O=C(COc1ccccc1)Nc1sc2c(c1C(=O)NCc1cccnc1)CCCC2	CHOP inhibitor 98 | CHOP confirm inactive
O=C(N/N=C/c1ccc(O)c2ncccc12)c1cccc(Br)c1	L major viab 100.4, CHOP inhibitor 105.3 | CHOP confirm inactive
Cc1cc(N=Nc2c(O)c3ccccc3[nH]c2=O)ccc1N=Nc1ccc(C(=O)N(C)C)cc1	CHOP inhibitor 104.5 (no result: WT yeast gro inh, RAM network inh, L major viab) | CHOP confirm inactive
CC(C)(C)C1=CC(=O)C(=O)C(C(C)(C)C)=C1	CHOP inhibitor 104 | CHOP confirm inactive
Cc1nc(Nc2nc(CSc3nc4ccccc4[nH]3)cc(=O)[nH]2)nc2ccccc12	CHOP inhibitor 99.3 | CHOP confirm 86.7
CC(C)CCn1c(N2CCN(c3cccc(Cl)c3)CC2)nc2c1c(=O)[nH]c(=O)n2C	WT yeast gro inh 61.9, CHOP inhibitor 105.8 | CHOP confirm inactive
O=C(CC(=O)c1ccccc1O)c1cccc(F)c1	L major viab 98 (no result: CHOP inhibitor) | CHOP confirm inactive
CCn1ncc(Cl)c1C(=O)Nc1cc(Cl)ccc1Cl	CHOP inhibitor 99.7 | CHOP confirm inactive
O=S(=O)(NCC(Nc1ccccc1)c1ccccc1)c1ccc(Cl)cc1 (stereo unspecified)	RAM network inh 9.2, CHOP inhibitor 102 | CHOP confirm inactive
CC(NCc1ccc(OCc2ccc(Cl)cc2)cc1)C(O)c1ccccc1 (stereo unspecified)	L major viab 100, CHOP inhibitor 105 | CHOP confirm inactive
COc1cc(/C=C/C(=O)OCC(=O)NC(=O)NC(C)C)cc(S(=O)(=O)N2CCc3ccccc32)c1OC	none
CCOc1ccc(NC2=C(Cl)C(=O)N(Cc3ccccc3)C2=O)cc1	CHOP inhibitor 105 | CHOP confirm inactive
CNS(=O)(=O)c1ccc(C(C)(C)C)cc1	none
COc1ccccc1NS(=O)(=O)c1cc(NC(=O)c2ccccc2F)ccc1N1CCOCC1	none
Cc1ccc(C(=O)NCC(=O)Nc2ccc(C)c(S(=O)(=O)Nc3ccc(Cl)cc3)c2)s1	none
S=C(Nc1ccc(Cl)cc1)NC1CC2CCCC(C1)N2C1CC1 (stereo unspecified)	none
CCOC(=O)C1(Cc2cccc(OC)c2)CCN(Cc2cnc(N)nc2)CC1	none
O=C(CC(=O)c1ccccc1O)c1ccc(F)cc1	L major viab 97, CHOP inhibitor 101 | CHOP confirm inactive
COc1cccc(Nc2ncnc3c2cnn3-c2cccc(C)c2)c1	CHOP inhibitor 105 | CHOP confirm 130
O=C(CCl)Nc1ccc(N=Nc2ccccc2)cc1	L major viab 100, CHOP inhibitor 103 | CHOP confirm inactive
CSc1cccc(NC(=O)COc2cccc3ccccc23)c1	CHOP inhibitor 105.7 (no result: WT yeast gro inh) | CHOP confirm inactive
Cc1ccc(C2C(/C=C3/SC(=S)NC3=O)=C(c3cccs3)Oc3ccccc32)cc1 (stereo unspecified)	RAM network inh 10.2, CHOP inhibitor 99.1 | CHOP confirm inactive
COc1ccc(/C=N/NC(=S)Nc2cc(C(F)(F)F)ccc2Cl)cc1	none (no result: WT yeast gro inh, RAM network inh, L major viab)
Cc1ccc(C)c(NC(=O)/C(C#N)=C/c2cn(CC(=O)NCc3ccco3)c3ccccc23)c1	CHOP inhibitor 106.0 | CHOP confirm inactive
CCN(C(=O)COC(=O)c1cccnc1SC)C1CCS(=O)(=O)C1 (stereo unspecified)	none
Cc1cccc(N2CCN(C(=S)Nc3ccc4nc(N5CCN(C)CC5)cc(C)c4c3)CC2C)c1 (stereo unspecified)	L major viab 97.7, CHOP inhibitor 106.3 | CHOP confirm inactive
Cc1nn(-c2ccc(F)cc2)c2nc(N)c(C#N)c(-c3cccs3)c12	CHOP inhibitor 100 | CHOP confirm inactive
Cc1cccn2c(=O)c3cc(C(=O)NC(C)c4ccccc4)c(=N)n(CCCn4ccnc4)c3nc12 (stereo unspecified)	none (no result: WT yeast gro inh, RAM network inh, L major viab)
Cc1cc(Cl)ccc1OCC(=O)N[C@@H](Cc1ccccc1)c1nc2ccccc2[nH]1	CHOP inhibitor 108 | CHOP confirm 115
Cc1ccccc1CCN(C(=O)Cn1nnc2ccccc21)C(C(=O)NC(C)(C)C)c1ccsc1 (stereo unspecified)	CHOP inhibitor 98.3 | CHOP confirm inactive
